For part of these data: Results with a measured potency or affinity are listed apart.
What was measured:
Staphylococcus aureus = experiment: Antibacterial activity against Staphylococcus aureus MRSA ATCC 43300 (CO-ADD:GP_020); MIC in CAMBH media using NBS plates, by Resazurin F(560/590); type: functional; conditions: Concentration 20 uM, ASSAY_TEST Inhibition of Bacterial Growth, detection method Resazurin, Fluorescence (ex560/em590), MEDIA CAMHB, plate type 384well, CORNING #3640, time 18 hr
Acinetobacter baumannii = experiment: Antibacterial activity against Acinetobacter baumannii ATCC 19606 (CO-ADD:GN_034); MIC in CAMBH media using NBS plates, by Resazurin F(560/590); type: functional; conditions: Concentration 20 uM, ASSAY_TEST Inhibition of Bacterial Growth, detection method Resazurin, Fluorescence (ex560/em590), MEDIA CAMHB, plate type 384well, CORNING #3640, time 18 hr
Escherichia coli = experiment: Antibacterial activity against Escherichia coli ATCC 25922 (CO-ADD:GN_001); MIC in CAMBH media using NBS plates, by Resazurin F(560/590); type: functional; conditions: Concentration 20 uM, ASSAY_TEST Inhibition of Bacterial Growth, detection method Resazurin, Fluorescence (ex560/em590), MEDIA CAMHB, plate type 384well, CORNING #3640, time 18 hr
Klebsiella pneumoniae = conditions: Concentration 20 uM; ASSAY_TEST Inhibition of Bacterial Growth; detection method Absorption (OD600); MEDIA CAMHB; plate type 384well; NBS; CORNING #3640; time 18 hr
Candida albicans = conditions: 20 µM
Cryptococcus neoformans = conditions: Concentration 20 uM; ASSAY_TEST Inhibition of Fungal Growth; detection method Resazurin; Absorption (OD600-OD570); plate type 384well; NBS; CORNING #3640

Row | SMILES | Inhibition (Staphylococcus aureus) | Inhibition (Acinetobacter baumannii) | Inhibition (Escherichia coli) | Inhibition (Klebsiella pneumoniae) | Inhibition (Candida albicans) | Inhibition (Cryptococcus neoformans)
1 | NC(=O)Cc1ccc2c(c1)[nH]c1ccccc12 | 5.19% | -14.3% | 7.64% | 6.47% | 5.86% | -8.43%
2 | Oc1ccc(Cl)nn1 | 1.52% | -4.23% | 4.23% | 8.48% | 0.96% | 1.34%
3 | FC(F)(F)c1cccc(OCC2CN=C(S)O2)c1 (stereo not given) | 8.92% | 11.68% | -6.27% | 16.05% | 8.74% | 3.63%
4 | C=C(C)C/N=C/C1(C)CCC(C)=CO1 (stereo not given) | -0.35% | 0.87% | -9.37% | 5.17% | 1.63% | 19.3%
5 | O=C(Nc1ccc(NC(=O)c2ccncc2)cc1)c1ccncc1 | 23.04% | -1.2% | 8.24% | 15.75% | 1.6% | -0.9%
6 | Cc1cccc(NC2=C(C#N)C(=O)NC3(CCCC3)S2)c1 | -0.83% | -3% | -9.49% | 8.76% | 11% | 1.34%
7 | Cc1ccc(Nc2nc(Cl)nc3ncn(C)c23)c(C)c1 | 8% | 11.23% | -0.86% | 14.74% | 2.26% | -7.52%
8 | CN(C)c1ccc(/C=C2/C=C(c3ccc4c(c3)CCCC4)OC2=O)cc1 | 19.91% | -7.24% | 16.55% | 6.65% | 4.35% | 1.53%
9 | O=C1/C(=C/c2ccc([N+](=O)[O-])cc2)CCc2ccccc21 | 6.03% | -4.9% | 11.7% | 8.24% | 3.4% | -8.15%
10 | CC1CCCC(CC(=O)O)(CC(=O)O)C1 (stereo not given) | -13.43% | 0.95% | -5.78% | 6.3% | 2.72% | -2.12%
11 | CCCCN1C(=O)CC2CCOC21C (stereo not given) | 9.16% | -12.54% | 6.99% | 9.62% | 10.6% | -12.41%
12 | Cn1c(=O)c2c(nc(Cc3ccc(N)cc3)n2C)n(C)c1=O | 12.3% | 8.51% | 1.69% | 16.58% | -1.67% | -5.25%
13 | c1ccc(-c2nc(-c3nccc4ccccc34)oc2-c2ccccc2)cc1 | -13.7% | -4.32% | -16.8% | -4.05% | 15.1% | 12.09%
14 | C=C(C)C(=O)Nc1ccc(NC(C)C)cc1 | 12% | 5.36% | 6.32% | 8.48% | 4.24% | -6.96%
15 | COC(=O)c1c(-c2ccccc2)[nH]c(-c2nccc3ccccc23)c1C(=O)OC | 3.54% | 6.34% | 1.46% | 12.08% | 2.5% | -2.2%
16 | COc1ccc2nc(-c3ccc(Cl)cc3)cc(C(=O)O)c2c1 | -2.13% | -6.37% | 6.47% | 11.49% | 35.6% | -9.35%
17 | CC(=O)[C@@]1(O)[C@H](C)C[C@H]2[C@@H]3C=C(C)C4=Cc5c(cnn5-c5ccccc5)C[C@]4(C)[C@H]3[C@@H](O)C[C@@]21C | 3.25% | -8.97% | 7.95% | 0.96% | 4.25% | -3.62%
18 | OCc1ncc(-c2ccccc2)s1 | -7.34% | -9.91% | 3.7% | 5.05% | 2.13% | -4.82%
19 | O=C(O)C1CCC(=O)N1C(=O)OCc1ccccc1 (stereo not given) | 2.22% | -12.76% | 8.61% | 12.18% | -1.6% | -3.17%
20 | Nc1[nH]nc2nc(-c3ccccc3)nc(O)c12 | -2.47% | -10.04% | 2.06% | 6.75% | -0.22% | -3.34%
21 | Oc1ccccc1Nc1ccccn1 | 8.12% | -5.24% | 13.47% | 16.23% | 1.04% | -3.55%
22 | COc1ccccc1NC(=O)c1cc2ccccc2cc1O | 12.35% | 5.68% | 6.98% | 12.44% | -0.94% | -6.93%
23 | CC1=NCC(C)c2ccccc21 (stereo not given) | 18.64% | -4.26% | 9.51% | 8.39% | -2.04% | -2.64%
24 | Cc1c(Cl)cccc1Nc1ncccc1C(=O)OCC(O)CO (stereo not given) [CLONIXERIL] | 16.87% | 6.56% | -0.19% | 9.09% | -1.76% | -6.15%
25 | CN(C)S(=O)(=O)c1ccc(N)c([N+](=O)[O-])c1 | -6.85% | 12.87% | 8.14% | 9.42% | 1.38% | -8.3%

Row | SMILES | Inhibition (Staphylococcus aureus) | Inhibition (Acinetobacter baumannii) | Inhibition (Escherichia coli) | Inhibition (Klebsiella pneumoniae) | Inhibition (Candida albicans) | Inhibition (Cryptococcus neoformans)
26 | CC1(C)CCSC(/C=C/c2ccccc2)=N1 | 5.78% | 13.91% | -1.41% | 18.54% | 1.26% | -4.58%
27 | CC(C)(C)C1=NN=C2c3ccccc3C(=O)C21 (stereo not given) | -4.27% | 3.03% | -6.26% | 1.25% | 5.03% | -9.6%
28 | CCOC(=O)c1c[nH]nc1O | 2.24% | -6.35% | -2.97% | 21.4% | -1.88% | 1.44%
29 | CC(C)c1ccc(-c2nc3ccccc3s2)cc1 | 16.1% | 2.02% | 4.01% | 12.27% | 8.12% | -7.1%
30 | COc1ccc(Nc2cc(C)nc(N)n2)cc1 | -7.83% | -5.29% | -4.32% | 2.7% | 1.31% | -3.23%
31 | O=C1NCN(CCO)CN1 | 3.46% | -3.91% | 8.55% | 4.75% | 0.72% | -3.9%
32 | CCOC(=O)Nc1ccc2nc(N3CCCCCC3)sc2c1 | 14.81% | 14.56% | 8.66% | 9.37% | 0.84% | -12.19%
33 | Cc1c(Cl)ccc2c(C(=O)O)cc(-c3ccccc3)nc12 | -8.14% | 11.6% | 2.11% | 26.83% | 2.48% | 13.39%
34 | CC(C)(C)c1ccc(C(=O)N2CCOC23CCCCC3)cc1 | 6.69% | 7.06% | 4.56% | 2.74% | 2.86% | -8.62%
35 | OCC1CCCC(n2cnc3c(S)ncnc32)O1 (stereo not given) | 9.66% | 5.96% | 6.02% | 14.91% | 14% | -13.51%
36 | ClC(Cl)(Cl)C1=Nc2c(nnn2Cc2ccccc2)CN1 | 1.51% | 7.83% | 14.39% | 3.07% | -3.28% | -12.54%
37 | CC(=O)NS(=O)(=O)c1ccc2sc(C)nc2c1 | 3.75% | -11.67% | 8.35% | 5.23% | 3.43% | -4.98%
38 | Oc1nc2[nH]c(Cl)nc(Cl)c-2n1 | 12.09% | -10.58% | 13.78% | 9.63% | -2.33% | -19.04%
39 | CC1=C(C(N)=O)S(=O)(=O)c2ccccc21 | 7.64% | -12.26% | 14.02% | 8.77% | 2.88% | -16.62%
40 | COc1cc2oc3cc(C)oc(=O)c3c2cc1OC | 14.15% | 0.41% | 8.42% | 14.11% | 1.88% | -16.92%
41 | CCOC(=O)C1CC(=O)c2cc(OC)c(OC)cc2C1 (stereo not given) | -2.55% | 9.78% | 7.27% | 13.25% | 3.32% | -12.53%
42 | NS(=O)(=O)c1cc2c(cc1Cl)NC(CC1CCCC1)NS2(=O)=O (stereo not given) [CYCLOPENTHIAZIDE] | 1.39% | 8.9% | -12.38% | 7.07% | 3.92% | 5.84%
43 | O=C(O)c1cc(O)ccc1/N=N/c1ccccc1 | 3.85% | -9.66% | 1.52% | 5.36% | 10.2% | -9.07%
44 | CC(=O)Oc1ccc2cc(-c3ccccc3)c(=O)oc2c1 | 19.48% | 8.94% | -2.31% | 17.84% | 4.89% | -3.36%
45 | Cl/N=C1/C=CC=C/C1=N/Cl | -18.23% | -7.09% | 4.05% | -1.59% | -1.15% | -1.81%
46 | C#CC1(N2CCCCC2)CCCCC1 | 17.84% | -17.5% | 12.63% | -1.14% | -1.65% | -12.88%
47 | Cc1c([N+](=O)[O-])oc2c1C(=O)NCCC2 | 15.45% | 5.11% | 5.84% | 9.17% | 2.94% | -11.37%
48 | CSc1cccc(NC(=O)OC2CCCCCCCCCCC2)c1 | 23.58% | 6.29% | 14.03% | 20.05% | 2.81% | -2.07%
49 | COc1cc(C2NC(=O)C(C#N)=C(Nc3cccc(C)c3)S2)ccc1O (stereo not given) | 16.64% | 5.33% | 14.44% | 11.49% | 1.94% | -8.18%
50 | Nc1ccc(Oc2ccc(N)c([N+](=O)[O-])c2)cc1[N+](=O)[O-] | 19.29% | -5.09% | 4.4% | 9.85% | 10.1% | -3.81%

Reference: ChEMBL document CHEMBL4296182, “CO-ADD screening of NIH NCI Diversity Set V”
